In the library only some 28% were active in any assay of this set; here they are far more common.
CYP2C9 inh = blockers of cytochrome P450 2C9 activity – biochemical, luminescence, ADME assay, primary screen; CYP2C9 Supersomes, luciferin-H conversion; inhibition, % at 5 µM; 96,000 tested, 20% active; P11712;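 active = blocking of liver enzyme CYP2C9 beyond about 50% at 5 µM, limit read from the data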
CYP2C19 inh = blockers of cytochrome P450 2C19 activity – biochemical, luminescence, ADME assay, primary screen | P33261 | CYP2C19 Supersomes, luciferin-H EGE luminescence, 30 min | inhibition, % at 5 µM | 96,000 tested, 21% active;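 active = CYP2C19 inhibition above a set limit at 5 µM in the primary screen, cut at about 50% in these data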;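 note: plate controls were negative control wells for no effect and 2.5 mM tranylcypromine positive control for full effect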
CYP2C19 activ = human CYP2C19 activators, primary screen, biochemical, luminescence | Cytochrome P450 2C19 (Homo sapiens), P33261 | recombinant CYP2C19, luciferin-H EGE luminescence; hits give high values; 0 = fully inhibited enzyme, 1 = untreated enzyme | activation factor at 5 µM | 96,000 tested, under 10 active;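 active = activation factor of at least 2 at 5 µM in the primary screen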;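 note: 0 = wells with 2.5 mM tranylcypromine and 1 = vehicle-only wells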
CYP2C9 act = human CYP2C9 activators, primary screen, biochemical, luminescence; recombinant CYP2C9, luciferin-H conversion; hits give high values; factor 1 = untreated enzyme, 0 = blocked; AID 1024, 2008; activation factor at 5 µM; 96,000 tested, 1.4% active; Cytochrome P450 2C9 (Homo sapiens), P11712;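 active = activation factor of 2 or more for CYP2C9 at a 5 µM dose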;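 note: 0 = sulfaphenazole-blocked wells and 1 = vehicle-only wells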
PTK2B oligo ant = antagonists of Pyk2 self-association, primary screen, Q293 cells, FERM NanoBiT luminescence, HTS; Protein-tyrosine kinase 2-beta (Homo sapiens), Q14289; hits give low values; z-score (the deposit names both 25 µM and 10 µM); 99,000 tested, 0.83% active; AID 1347419, 2020;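 active = Z-score of -3 or lower, scaled per plate to the spread of control and sample wells; inactive = z-score above -3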;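 note: negative z-score means lost luminescence so less FERM oligomerization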
Starred values were filed as active, the others as inactive; / = no result given.

SMILES	CYP2C9 inh	CYP2C19 inh	CYP2C19 activ	CYP2C9 act	PTK2B oligo ant
Cc1cc(C)c(S(=O)(=O)N(CC(=O)N2CCCC2)C2CCCCC2)c(C)c1	58*	28	0.7	0.4	1.6
O=S(=O)(Nc1ccccc1)c1ccc(F)cc1	72*	92*	0.1	0.3	-0.92
COc1ccc(OCC(=O)OCCN2C(=O)c3ccccc3C2=O)cc1	29	39	0.6	0.7	0.1
CCC(C)n1c(SC(C)C#N)nc2ccccc2c1=O (stereo not drawn)	70*	48	0.5	0.3	-1
CCn1c(SCC(=O)NC(=O)Nc2ccc3c(c2)OCCO3)nnc1-c1cccs1	56*	48	0.5	0.4	-0.56
CN(C)Cc1cc(CCNC(=O)c2ccc(Cl)cc2)ccc1O	-6	-7	1.1	1.1	0.96
COc1cc(/C=N/N2C(=O)c3ccccc3NC2(C)c2cccc([N+](=O)[O-])c2)cc(Br)c1O (stereo not drawn)	92*	50*	0.5	0.1	0.66
COc1ccc(N2CCN(C(=O)CSc3ncccc3-c3nc4ccccc4[nH]3)CC2)cc1	24	30	0.7	0.8	0.81
COc1cc2c(C(=O)N3CCN(c4cccc(Cl)c4)CC3)cn(C)c(=O)c2cc1OC	42	21	0.8	0.6	-0.23
Cc1csc(SCc2ccc(C(=O)O)cc2)n1	-4	-5	1	1	0.57
CCOc1ccc(-c2nnn(CC(=O)N3CCCC3)n2)cc1OCC	/	/	/	/	0.44
CSc1nsc(SCC(=O)N2CCN(c3ccccc3)CC2)n1	76*	73*	0.3	0.2	0.68
O=C(O)CCCNc1ccc(S(=O)(=O)Nc2ccccc2C(=O)O)cc1C(=O)O	6	-6	1.1	0.9	0.58
O=C1Nc2cc(Cl)c(Cl)cc2N(O)N1c1ccc(Cl)c(Cl)c1	54*	12	0.9	0.5	-0.04
COc1ccc(CCN2C(=O)C3C4CC(C5C(C(=O)N/N=C\c6ccc(Cl)cc6)=NOC45)C3C2=O)cc1OC (stereo not drawn)	49	20	0.8	0.5	-0.75
CC(C)COP(=O)(c1ccc(N(C)C)cc1)C(O)c1ccncc1 (stereo not drawn)	58*	72*	0.3	0.4	0.89
CS(=O)(=O)N(CC(=O)NC1CCCCC1)Cc1ccc(Cl)cc1	-17	23	0.8	1.2	1.6
CC(C)C(c1nnnn1C1CCCCC1)N1CCN(c2ncccn2)CC1 (stereo not drawn)	60*	27	0.7	0.4	0.55
O=C(NCc1ccc(Cl)cc1)c1ccc(COCC(F)(F)F)o1	31	51*	0.5	0.7	-0.63
Cc1ccc(-n2c(C)cc(C(=O)COC(=O)C3=NNC(=O)CC3)c2C)cc1	52*	62*	0.4	0.5	-1.1
COc1cc(OC)cc(C(=O)NNC(=O)NC2CCCCC2)c1	/	/	/	/	0.22
C=CCNc1nc(C2(C)CC3(CC(C)(C)OC3=O)C(=O)O2)cs1 (stereo not drawn)	-23	79*	0.2	1.2	2.6
C=CC(=C)CC(NC)c1ccccc1 (stereo not drawn)	-10	-1	1	1.1	-0.89
CCCn1c(O)c(N=NC(=O)c2ccco2)c2ccccc21	/	/	/	/	-1.3
Cc1c(Cl)c([N+](=O)[O-])nn1CCCC(=O)Nc1sc2c(c1C#N)CCC2	35	-12	1.1	0.7	0.72
SMILES	CYP2C9 inh	CYP2C19 inh	CYP2C19 activ	CYP2C9 act	PTK2B oligo ant
Fc1ccc(CSc2nc3ncc(Br)cc3[nH]2)cc1	21	55*	0.5	0.8	0.29
N=C1C(=O)OCC1c1cc(Cl)ccc1NC(=O)Nc1ccccc1 (stereo not drawn)	/	/	/	/	0.23
Cc1cccc(OCC(=O)N(C)CCc2ccccn2)c1	13	68*	0.3	0.9	1.5
CC1CCCC(NC(=O)CCn2c(=O)oc3ccccc32)C1C (stereo not drawn)	-101	43	0.6	2*	0.64
CCCCCCCC(=O)N/N=C(\C)c1cccnc1	/	/	/	/	-0.33
O=C1CC(O)(C(F)F)Oc2ccc3ccccc3c21 (stereo not drawn)	60*	85*	0.2	0.4	-0.6
Cc1onc(-c2c(F)cccc2Cl)c1C(=O)Nc1cccc(Cn2cccn2)c1	52*	23	0.8	0.5	-0.81
CC1Cc2ccccc2N1C(=O)COC(=O)CNC(=O)c1ccc(Br)o1 (stereo not drawn)	51*	66*	0.3	0.5	0.53
O=c1[nH]cnc2c1C(c1ccccc1[N+](=O)[O-])c1c(nc[nH]c1=O)O2	13	-15	1.1	0.9	0.43
Nc1ccccc1OCCOCCOCCOc1ccccc1N	60*	75*	0.3	0.4	1.8
O=C1c2ccccc2-c2cccc(NS(=O)(=O)c3ccc(C(F)(F)F)cc3)c21	88*	2	1	0.1	-1.4
COc1ccc(C2C(=O)N(C3CCCCC3)CC(=O)N2Cc2ccc3c(c2)OCO3)cc1 (stereo not drawn)	24	15	0.9	0.8	-1.9
CCCCn1nc(NC(=O)c2cccs2)c2cc3ccccc3nc21	46	15	0.9	0.5	-3.1*
CCOC(=O)N1CCN(C(=O)CCN2C(=O)COc3ccccc32)CC1	-13	-14	1.1	1.1	0.04
O=C(Cn1[nH]c(=O)c2ccccc2c1=O)OCC(=O)N1CCc2ccccc2C1	-2	-12	1.1	1	0.58
Cn1c(C(=O)O)c(CC(=O)Nc2ccc3c(c2)OCCO3)c2ccccc21	65*	59*	0.4	0.3	-0.87
CCSc1nc(O)c(Cc2ccccc2)c(=O)[nH]1	-28	2	1	1.3	0.45
Cn1cnnc1SCC(=O)c1ccc2c(c1)CCCC2	-10	20	0.8	1.1	-0.01
O=C1NC2=C(C(=O)CCC2)C(c2ccc3ncccc3c2)N1 (stereo not drawn)	-1	-8	1.1	1	0.53
CCOC(=O)C1Cn2c(nc3c(c2=O)C2(CCCC2)Cc2ccccc2-3)S1 (stereo not drawn)	38	62*	0.4	0.6	-1.5
CCn1ncc(/C=N/N=C2\CCC3C4CCc5cc(O)ccc5C4CCC23C)c1C (stereo not drawn)	80*	48	0.5	0.2	1.1
Cc1cccc(/C=C2/SC(=O)N(Cc3ccccc3)C2=O)n1	-1	26	0.7	1	-1.7
CN(CCCNC(=O)Cn1cc2c(n1)CCCC2)C1CCCCC1	-7	1	1	1.1	/
C#CC(CC)(CC)NC(=S)Nc1cccc(C(C)=O)c1	/	/	/	/	0.19
Cc1cc(F)ccc1NCc1ccncc1	62*	82*	0.2	0.4	0.41
O=C(NNS(=O)(=O)c1ccc(Cl)cc1)c1cnn(-c2ccccc2)c1-n1cccc1	64*	23	0.8	0.4	0.03
